# Screening data from PubChem.
# In the library only some 10% were active in any assay of this set; here they are far more common.
# MCF10A rereplic – induces DNA re-replication in MCF 10a normal breast cells; Potency, µM (titrated, usually from 46.1 µM), without a hit: at the highest dose activity, positive = re-replication, usual class: activators; MCF 10A DNA re-replication, Hoechst nuclear intensity, 48 h; AID 624296; hit rate 2.9% among 350,000; further: % of control where 0% means no effect; nearly all actives have a fitted effect of over 50% in size
# RORgamma inh – inhibitors of mouse ROR gamma transcriptional activity. Drosophila S2 Gal4-RORgamma UAS-luciferase reporter, 20 h. Potency, µM (titrated, usually from 53.6 µM), without a hit: top-dose activity change, negative = inhibition, usual class: inhibitors. hit rate 5.4% among 310,000. AID 2551; further: on the % scale 0 is the no-effect control and ±100 the full control effect; nearly all actives have a fitted effect of over 60% in size
# Target sequence (P51450 whole entry, looked up, the tested form may be a part): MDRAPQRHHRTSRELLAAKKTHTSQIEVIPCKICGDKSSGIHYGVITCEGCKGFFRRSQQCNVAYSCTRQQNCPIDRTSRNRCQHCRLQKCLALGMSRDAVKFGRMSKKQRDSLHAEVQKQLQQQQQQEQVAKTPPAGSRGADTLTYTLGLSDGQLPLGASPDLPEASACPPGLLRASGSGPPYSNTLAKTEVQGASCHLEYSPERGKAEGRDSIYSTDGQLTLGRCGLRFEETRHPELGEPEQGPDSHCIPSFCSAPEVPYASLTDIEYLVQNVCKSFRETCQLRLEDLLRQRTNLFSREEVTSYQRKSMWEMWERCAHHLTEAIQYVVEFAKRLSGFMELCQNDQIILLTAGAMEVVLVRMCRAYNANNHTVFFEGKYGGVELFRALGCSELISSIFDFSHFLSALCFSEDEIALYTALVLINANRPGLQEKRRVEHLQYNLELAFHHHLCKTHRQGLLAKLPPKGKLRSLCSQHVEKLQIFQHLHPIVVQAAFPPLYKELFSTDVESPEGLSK
#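 Stable Schneider cell line, Gal4 DNA-binding domain fused to ROR gamma, UAS-luciferase. Cmpd 1 hr RT → CuSO4 700 uM final → 20 hr RT → luciferase reagent 10 min → luminescence.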
# SW480 rereplic – induces DNA re-replication in SW480 colon adenocarcinoma cells. SW480 DNA re-replication, Hoechst DNA content imaging, 48 h. Potency, µM (doses to about 46.1 µM), for inactives: top-dose re-replication activation, actives largely listed as activators. hit rate 1.8% among 340,000. AID 624297; further: % of control where 0% means no effect; nearly all actives have a fitted effect of over 55% in size
#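 250 cells/well; 23 nL cpd via pin tool; 48 hr, 37 C, 5% CO2; Hoechst 40 min; imager read of total nuclear intensity, ex 405/em 500-530 nm.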
# VP16 counter – counter-screen for ROR gamma inhibitors: Gal4-VP16 reporter; Drosophila S2 Gal4-VP16 UAS-luciferase, luminescence, 20 h; Potency, µM (series often up to 53.6 µM), for inactives: at the top dose activity, negative = inhibition, usual class: inhibitors; hit rate 3.5% among 310,000;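 further: Gal4-VP16 expression switched on by copper sulfate through the metallothionein promoter; on the % scale 0 is the no-effect control and ±100 the full control effect; nearly all actives have a fitted effect of over 50% in size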
# ELG1 DNA repair – blocks ELG1-dependent DNA repair in HEK293T cells; HEK293T ELG1-luciferase reporter, luminescence, 16 h; DNA damage induced by 5-fluorouridine; hit rate 2.3% among 330,000; Potency, µM (doses to about 46.1 µM), without a hit: at the top dose activity change, negative = inhibition, actives largely listed as inhibitors; AID 504467; further: on the % scale 0 is the no-effect control and ±100 the full control effect; nearly all actives have a fitted effect of over 55% in size
#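 Cells (2,000 per well) received 5-fluorouridine plus test compound or DMSO and were incubated 16 hr at 37 °C, 5% CO2. Luciferase activity was read by luminescence 30 min after ONE-Glo addition; signal suppression marked inhibition of damage-induced ELG1 function.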
# Active calls of the source: *; ? = inconclusive; . = not tested or not shown; [ ] = dose if it differs, or a comment. The call rests on the fitted dose curve; in most records, active means well fitted curve in the direction sought with a large enough effect; inconclusive means small, poorly fitted or top-dose-only effect, or another doubt; inactive means no such curve, though single readings can be large; an effect the other way counts as inactive or inconclusive. Potency means the concentration at half of the fitted maximal effect.
SMILES,MCF10A rereplic,RORgamma inh,SW480 rereplic,VP16 counter,ELG1 DNA repair
CC(=O)c1c(C)[nH]c(C(=O)OCC(=O)Nc2cccc(S(=O)(=O)N3CCCC3)c2)c1C,23%,-24%,-6%,?,?
CNc1ccccc1C(=O)OC(C)C(=O)Nc1ccc(Cl)cn1 (centres undefined),?,21%,?,-11%,?
CN(C)C=Nc1nonc1-c1ccc(Cl)cc1,-2%,40%,-8%,-4%,-10%
Cc1c(C(=O)N2CCc3ccccc3C2)oc2ccccc12,?,2%,7%,-2%,?
Cc1ccc(CNCCCn2cnc3c(OCc4ccccc4)ncnc32)o1,5%,.,?,.,.
O=C(Nc1ccc(S(=O)(=O)N2CCCC2)cc1)C1CC(=O)N(c2ccc(F)cc2)C1 (centres undefined),-10%,25%,-11%,-11%,-1%
Cc1sc2ncnc(N3CCC(C(=O)NNC(=O)COc4cccc(C(F)(F)F)c4)CC3)c2c1C,?,.,-4%,.,?
O=C(NCc1cccc(Br)c1)C1CC(c2ccccc2C(F)(F)F)=NO1 (centres undefined),?,34%,-35%[9.22 µM],-2%,-1%
Cc1[nH]n(-c2ccccc2)c(=O)c1N=Nc1ccccc1,4%,20%,-117%,?,?
CCCCCCC(=O)NNC(=O)c1c(O)c2ccccc2n(CC)c1=O,20%,11µM*,20%,?,-10%
COc1ccc(NC(=O)NNC(=O)c2cc(C3CC3)nc3ccccc23)c(OC)c1,-7%,?,0%,-4%,13µM*
Cc1cc(-c2ccccc2)nc2oc3c(c12)NC(=O)CN(c1ccccc1)C3=O,4%,6%,15µM*,-8%,-10%
Cc1cc(C(=O)NCC(=O)OC(C)C(=O)N2CCOCC2)ccc1[N+](=O)[O-] (centres undefined),8%,.,?,.,13%
Cc1ccc(C)c(SCC(=O)NNC(=O)c2csc(N3CCOCC3)n2)c1,0%,8.9µM*,-33%,?,-11%
CCOc1ccc(NS(=O)(=O)c2cccc(C(=O)N3CCN(C/C=C/c4ccccc4)CC3)c2)cc1,?,.,5%,.,.
C=CCn1c(NS(=O)(=O)c2ccccc2)c(S(=O)(=O)c2ccc(C)cc2)c2nc3ccccc3nc21,15µM*,16µM*,?,25µM*,?
CCOC(=O)c1ccc(NC(=O)c2nn(C)cc2Br)cc1,-1%,7%,-1%,0%,?
CCOC(=O)c1oc2ccc(CNC3CCCCC3)c(Cl)c2c1C,16µM*,-6%,?,-4%,-10%
Cc1nc2ccccc2cc1OCc1ccccc1,11%,?,1%,?,29%
Cc1ccc(CNC(=O)C2CCC(CNS(=O)(=O)c3cccs3)CC2)cc1 (centres undefined),2%,11%,?,6%,15%
CC(C)(C)OC(=O)NCC(=O)Oc1cc2oc(=O)cc(-c3ccccc3)c2cc1Cl,23µM*,-7%,21µM*,5%,?
Cc1ccc2nc(N3CCN(c4ccccc4F)CC3)c(C=O)c(=O)n2c1,-6%,15%,-13%,-5%,7%
Cc1sc2nc(C3CC3)nc(SCC(=O)N3c4ccccc4CC3C)c2c1C (centres undefined),9.2µM*,-23%,15µM*,0%,?
C/C(=N/NC(=O)c1ccc(Cl)cc1Cl)c1cccnc1,0%,28%,?,1%,?
Cc1cc(/C=N/NC(=O)Cn2c3ccccc3c(=O)c3ccccc32)c(C)n1-c1ccc(Cl)cc1,12µM*,-17%,16%,0%,-10%
SMILES,MCF10A rereplic,RORgamma inh,SW480 rereplic,VP16 counter,ELG1 DNA repair
Cc1ccccc1C(=O)NNC(=O)Nc1ccccc1,.,-34%,.,-4%,4%
COc1cccc(Cn2c(=O)c(C)nc3cnc(N(C)C)nc32)c1,.,-19%,.,-2%,.
CCC(=O)Nc1cccc(-c2ccc(N3CCCCC3)nn2)c1,-4%,2.5µM*,2%,2.8µM*,?
Cc1cc(-c2ccc(N=Nc3c(S(=O)(=O)O)cc4cc(S(=O)(=O)O)cc(N)c4c3O)c(C)c2)ccc1N=Nc1c(S(=O)(=O)O)cc2cc(S(=O)(=O)O)cc(N)c2c1O,-16%,14µM*,-14%,13µM*,7.3µM*
Cc1cc(C)n2nc(C(=O)Nc3ccccc3N3CCOCC3)nc2n1,.,5%,.,-3%,?
O=C(Nc1ccccc1)Nc1ccccn1,-18%,39%,-4%,16%,?
Cc1[nH]n(-c2ccccc2)c(=O)c1/C=N/Nc1nncc(-c2ccccc2)n1,3%,0.05µM*,0%,0.0022µM*,?
O=[N+]([O-])c1ccc(N/N=C/c2ccccc2)c(F)c1,5.8µM*,?,?,20%,?
COc1ccc(Cc2nnc(NC(=O)Nc3ccc(C)cc3)s2)cc1OC,-2%,0%,9%,5%,?
Cn1c(=O)c2c(nc(CN3CCN(Cc4ccccc4)CC3)n2Cc2ccccc2)n(C)c1=O,.,6%,.,1%,?
COCCNC(=O)C(c1ccncc1)N(Cc1ccccc1)C(=O)Cn1nnc2ccccc21 (centres undefined),?,26%,-3%,-15%,?
CC(=O)c1cccc(NC(=O)CN2C(=O)C(=O)N(Cc3ccco3)C2=O)c1,-5%,.,3%,.,3%
Nc1c(C(=O)NC2CCCC2)c2nc3ccccc3nc2n1/N=C/c1ccco1,?,?,1.5µM*,?,-11%
CCOC(=O)Cc1csc(NC(=O)Nc2ccc(C)cc2)n1,-8%,10%,-51%,-21%,-2%
O=C1c2ccccc2C(=O)c2c(Nc3ccc(CCO)cc3)ccc(O)c21,-12%,-13%,0%,?,15µM*
O=C(Cc1ccccc1)Nc1nnc(-c2ccccc2)o1,-1%,1.1µM*,-6%,3.5µM*,9%
O=C1c2ccccc2C(=O)C12OC2c1ccc(Cl)cc1Cl (centres undefined),12µM*,10µM*,?,?,-11%
Cc1ccc2nc(NC(=O)c3ccc(S(=O)(=O)N4CCCc5ccccc54)cc3)sc2c1,16µM*,?,?,-20%,?
Cc1nnc(NC(=O)c2c(-c3ccccc3Cl)noc2C)s1,-1%,?,-3%,-12%,2%
COc1ccc(C2=NN(C(N)=S)C(c3ccco3)C2)cc1 (centres undefined),21%,10µM*,-4%,?,12%
O=c1[nH]c(CN(CCO)CCO)nc2c1C1(CCCCC1)Cc1ccccc1-2,-5%,?,-1%,-11%,2%
COc1ccc(-n2c(=S)[nH]c3c(oc4ccccc43)c2=O)cc1,?,2.8µM*,0%,4.5µM*,?
Cc1ccc2c(C(=O)CCl)c(C)[nH]c2c1,18µM*,-27%,?,?,-17%
O=C(CSc1nc2ccsc2c(=O)n1CC1CCC(C(=O)O)CC1)NCCc1ccc(Cl)cc1 (centres undefined),-2%,-3%,7%,-1%,-5%
